How the values were obtained:
[1] = molecular target: Tyrosine-protein kinase CSK (Homo sapiens) (UniProt P41240); conditions: at 1 µM;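 further: each value is an averaged inhibition reading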
[2] = molecular target: T1, Discoidin domain-containing receptor 2 (Homo sapiens) (UniProt Q16832); conditions: at 0.1 µM
T1 sequence (whole entry): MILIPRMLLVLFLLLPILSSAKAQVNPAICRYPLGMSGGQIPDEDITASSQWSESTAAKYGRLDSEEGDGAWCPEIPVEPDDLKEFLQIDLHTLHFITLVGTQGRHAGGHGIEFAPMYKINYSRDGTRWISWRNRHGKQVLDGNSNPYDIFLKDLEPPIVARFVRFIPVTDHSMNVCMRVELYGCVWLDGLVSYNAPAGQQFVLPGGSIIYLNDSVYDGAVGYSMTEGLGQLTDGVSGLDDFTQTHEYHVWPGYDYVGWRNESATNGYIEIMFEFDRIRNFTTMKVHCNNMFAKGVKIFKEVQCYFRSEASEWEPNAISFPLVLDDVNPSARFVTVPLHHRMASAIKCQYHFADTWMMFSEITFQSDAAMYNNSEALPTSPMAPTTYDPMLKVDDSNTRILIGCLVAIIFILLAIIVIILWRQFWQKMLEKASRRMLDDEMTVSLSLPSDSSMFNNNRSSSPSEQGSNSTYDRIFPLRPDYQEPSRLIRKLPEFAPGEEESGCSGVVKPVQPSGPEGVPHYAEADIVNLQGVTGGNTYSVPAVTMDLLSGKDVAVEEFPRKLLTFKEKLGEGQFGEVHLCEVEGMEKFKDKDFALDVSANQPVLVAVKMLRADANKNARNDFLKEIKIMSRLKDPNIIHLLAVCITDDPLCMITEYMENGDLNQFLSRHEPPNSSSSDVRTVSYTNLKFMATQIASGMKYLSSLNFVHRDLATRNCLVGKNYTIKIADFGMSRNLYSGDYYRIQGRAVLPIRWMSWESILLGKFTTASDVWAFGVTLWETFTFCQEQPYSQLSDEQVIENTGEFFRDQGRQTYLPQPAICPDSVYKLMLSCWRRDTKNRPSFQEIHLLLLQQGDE

[3] = molecular target: T1, Discoidin domain-containing receptor 2 (Homo sapiens); conditions: at 1 µM
[4] = molecular target: Epidermal growth factor receptor (Homo sapiens) (UniProt P00533); conditions: at 0.1 µM
[5] = molecular target: Epidermal growth factor receptor (Homo sapiens) (UniProt P00533); conditions: at 1 µM
[6] = test system: Epidermal growth factor receptor (Homo sapiens), P00533 [L858R]; conditions: at 0.1 µM
[7] = test system: Epidermal growth factor receptor (Homo sapiens), P00533 [L858R]; conditions: at 1 µM
[8] = test system: Epidermal growth factor receptor (Homo sapiens), P00533 [L861Q]; conditions: at 0.1 µM
[9] = test system: Epidermal growth factor receptor (Homo sapiens), P00533 [L861Q]; conditions: at 1 µM
[10] = test system: Epidermal growth factor receptor (Homo sapiens), P00533 [T790M]; conditions: at 0.1 µM
[11] = test system: Epidermal growth factor receptor (Homo sapiens), P00533 [T790M]; conditions: at 1 µM
[12] = test system: Epidermal growth factor receptor (Homo sapiens), P00533 [L858R,T790M]; conditions: at 0.1 µM
[13] = test system: Epidermal growth factor receptor (Homo sapiens), P00533 [L858R,T790M]; conditions: at 1 µM
[14] = molecular target: Ephrin type-A receptor 2 (Homo sapiens) (UniProt P29317); conditions: at 0.1 µM
[15] = molecular target: Ephrin type-A receptor 2 (Homo sapiens) (UniProt P29317); conditions: at 1 µM
[16] = molecular target: T2, Ephrin type-A receptor 3 (Homo sapiens) (UniProt P29320); conditions: at 0.1 µM
T2 sequence (whole entry): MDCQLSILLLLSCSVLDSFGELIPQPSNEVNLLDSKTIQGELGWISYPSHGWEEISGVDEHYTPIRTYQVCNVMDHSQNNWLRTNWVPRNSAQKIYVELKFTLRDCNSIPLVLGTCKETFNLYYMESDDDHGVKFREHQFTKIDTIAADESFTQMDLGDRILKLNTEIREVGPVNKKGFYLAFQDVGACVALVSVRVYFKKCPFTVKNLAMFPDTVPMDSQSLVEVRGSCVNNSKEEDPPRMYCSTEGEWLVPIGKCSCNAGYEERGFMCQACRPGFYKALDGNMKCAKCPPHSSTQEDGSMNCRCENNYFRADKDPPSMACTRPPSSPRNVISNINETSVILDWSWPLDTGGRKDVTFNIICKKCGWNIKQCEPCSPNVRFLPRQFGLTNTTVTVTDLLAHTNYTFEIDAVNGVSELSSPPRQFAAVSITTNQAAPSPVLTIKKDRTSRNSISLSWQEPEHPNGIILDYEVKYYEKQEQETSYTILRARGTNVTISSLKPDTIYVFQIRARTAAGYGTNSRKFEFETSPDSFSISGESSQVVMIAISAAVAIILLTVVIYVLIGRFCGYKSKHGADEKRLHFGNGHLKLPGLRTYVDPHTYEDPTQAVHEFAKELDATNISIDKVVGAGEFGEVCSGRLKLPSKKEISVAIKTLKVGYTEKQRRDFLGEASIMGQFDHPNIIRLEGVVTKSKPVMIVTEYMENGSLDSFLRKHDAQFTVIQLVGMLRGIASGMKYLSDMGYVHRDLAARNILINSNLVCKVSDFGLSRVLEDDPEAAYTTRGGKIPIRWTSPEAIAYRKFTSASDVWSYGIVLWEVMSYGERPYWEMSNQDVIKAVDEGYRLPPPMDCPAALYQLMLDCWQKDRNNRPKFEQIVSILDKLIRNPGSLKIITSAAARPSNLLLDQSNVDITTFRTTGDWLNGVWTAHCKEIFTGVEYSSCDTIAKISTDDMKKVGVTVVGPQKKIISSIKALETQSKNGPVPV

[17] = molecular target: T2, Ephrin type-A receptor 3 (Homo sapiens); conditions: at 1 µM
[18] = molecular target: Ephrin type-A receptor 4 (Homo sapiens) (UniProt P54764); conditions: at 0.1 µM
[19] = molecular target: Ephrin type-A receptor 4 (Homo sapiens) (UniProt P54764); conditions: at 1 µM
[20] = molecular target: T3, Ephrin type-B receptor 2 (Homo sapiens) (UniProt P29323); conditions: at 0.1 µM;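 further: reported as mean inhibition of EPHB2, from the GSK PKIS dataset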
T3 sequence (whole entry): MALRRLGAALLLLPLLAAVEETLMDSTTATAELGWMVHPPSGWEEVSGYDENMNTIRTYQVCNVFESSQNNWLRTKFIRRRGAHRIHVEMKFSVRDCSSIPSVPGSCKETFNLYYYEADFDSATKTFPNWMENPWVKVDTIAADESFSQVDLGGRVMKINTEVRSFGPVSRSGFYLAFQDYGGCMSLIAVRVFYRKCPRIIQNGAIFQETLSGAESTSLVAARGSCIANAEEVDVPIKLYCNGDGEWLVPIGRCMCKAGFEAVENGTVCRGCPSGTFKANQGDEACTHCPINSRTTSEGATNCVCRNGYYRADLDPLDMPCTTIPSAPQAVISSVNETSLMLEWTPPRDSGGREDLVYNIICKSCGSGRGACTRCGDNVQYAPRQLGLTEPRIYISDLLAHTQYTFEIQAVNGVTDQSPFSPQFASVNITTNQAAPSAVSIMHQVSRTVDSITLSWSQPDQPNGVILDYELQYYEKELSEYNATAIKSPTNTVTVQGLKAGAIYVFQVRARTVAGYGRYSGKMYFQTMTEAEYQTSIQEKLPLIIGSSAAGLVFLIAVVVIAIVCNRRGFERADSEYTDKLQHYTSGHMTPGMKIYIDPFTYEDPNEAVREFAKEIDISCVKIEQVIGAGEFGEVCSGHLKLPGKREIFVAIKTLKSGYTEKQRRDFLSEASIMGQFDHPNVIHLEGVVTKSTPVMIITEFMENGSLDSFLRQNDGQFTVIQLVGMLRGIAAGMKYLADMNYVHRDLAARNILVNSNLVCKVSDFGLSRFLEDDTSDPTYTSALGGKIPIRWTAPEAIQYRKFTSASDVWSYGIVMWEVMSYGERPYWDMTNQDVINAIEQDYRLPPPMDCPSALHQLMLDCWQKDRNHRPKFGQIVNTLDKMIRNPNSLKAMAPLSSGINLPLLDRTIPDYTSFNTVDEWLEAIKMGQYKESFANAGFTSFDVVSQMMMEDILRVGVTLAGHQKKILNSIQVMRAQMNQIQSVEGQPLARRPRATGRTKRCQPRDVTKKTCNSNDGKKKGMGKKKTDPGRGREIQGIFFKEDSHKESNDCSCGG

Chain of Epidermal growth factor receptor (Homo sapiens), P00533 [L858R] (P00533 whole entry L858R): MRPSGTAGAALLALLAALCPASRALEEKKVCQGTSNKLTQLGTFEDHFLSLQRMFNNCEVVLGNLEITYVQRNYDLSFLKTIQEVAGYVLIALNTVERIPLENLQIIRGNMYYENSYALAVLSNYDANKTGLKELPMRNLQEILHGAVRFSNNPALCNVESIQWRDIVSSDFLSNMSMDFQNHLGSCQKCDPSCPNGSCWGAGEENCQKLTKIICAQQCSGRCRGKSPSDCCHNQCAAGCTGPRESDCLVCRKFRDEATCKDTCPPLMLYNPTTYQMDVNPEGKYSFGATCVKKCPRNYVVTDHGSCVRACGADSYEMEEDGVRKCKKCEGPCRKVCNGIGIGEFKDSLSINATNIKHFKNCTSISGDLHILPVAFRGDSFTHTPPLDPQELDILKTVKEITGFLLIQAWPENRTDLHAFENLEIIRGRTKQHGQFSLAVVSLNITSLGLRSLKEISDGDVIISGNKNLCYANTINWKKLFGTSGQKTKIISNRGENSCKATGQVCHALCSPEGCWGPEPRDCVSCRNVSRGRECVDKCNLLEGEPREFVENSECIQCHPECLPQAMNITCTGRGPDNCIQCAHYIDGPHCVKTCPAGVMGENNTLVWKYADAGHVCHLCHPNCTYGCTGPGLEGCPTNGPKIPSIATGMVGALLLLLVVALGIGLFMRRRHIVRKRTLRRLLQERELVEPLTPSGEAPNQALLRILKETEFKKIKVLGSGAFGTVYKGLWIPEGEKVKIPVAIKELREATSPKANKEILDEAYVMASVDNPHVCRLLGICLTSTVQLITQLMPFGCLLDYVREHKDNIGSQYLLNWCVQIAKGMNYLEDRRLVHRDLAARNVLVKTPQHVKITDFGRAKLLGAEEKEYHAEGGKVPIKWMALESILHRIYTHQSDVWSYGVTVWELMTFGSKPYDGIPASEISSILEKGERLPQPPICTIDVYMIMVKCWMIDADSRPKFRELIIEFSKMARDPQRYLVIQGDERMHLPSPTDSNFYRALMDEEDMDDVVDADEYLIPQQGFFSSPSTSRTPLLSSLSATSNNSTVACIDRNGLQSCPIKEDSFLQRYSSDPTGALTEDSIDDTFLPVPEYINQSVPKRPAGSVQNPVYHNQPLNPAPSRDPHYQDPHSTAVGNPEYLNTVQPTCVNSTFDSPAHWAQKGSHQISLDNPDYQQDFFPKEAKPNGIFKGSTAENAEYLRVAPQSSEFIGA
Chain of Epidermal growth factor receptor (Homo sapiens) (P00533 whole entry): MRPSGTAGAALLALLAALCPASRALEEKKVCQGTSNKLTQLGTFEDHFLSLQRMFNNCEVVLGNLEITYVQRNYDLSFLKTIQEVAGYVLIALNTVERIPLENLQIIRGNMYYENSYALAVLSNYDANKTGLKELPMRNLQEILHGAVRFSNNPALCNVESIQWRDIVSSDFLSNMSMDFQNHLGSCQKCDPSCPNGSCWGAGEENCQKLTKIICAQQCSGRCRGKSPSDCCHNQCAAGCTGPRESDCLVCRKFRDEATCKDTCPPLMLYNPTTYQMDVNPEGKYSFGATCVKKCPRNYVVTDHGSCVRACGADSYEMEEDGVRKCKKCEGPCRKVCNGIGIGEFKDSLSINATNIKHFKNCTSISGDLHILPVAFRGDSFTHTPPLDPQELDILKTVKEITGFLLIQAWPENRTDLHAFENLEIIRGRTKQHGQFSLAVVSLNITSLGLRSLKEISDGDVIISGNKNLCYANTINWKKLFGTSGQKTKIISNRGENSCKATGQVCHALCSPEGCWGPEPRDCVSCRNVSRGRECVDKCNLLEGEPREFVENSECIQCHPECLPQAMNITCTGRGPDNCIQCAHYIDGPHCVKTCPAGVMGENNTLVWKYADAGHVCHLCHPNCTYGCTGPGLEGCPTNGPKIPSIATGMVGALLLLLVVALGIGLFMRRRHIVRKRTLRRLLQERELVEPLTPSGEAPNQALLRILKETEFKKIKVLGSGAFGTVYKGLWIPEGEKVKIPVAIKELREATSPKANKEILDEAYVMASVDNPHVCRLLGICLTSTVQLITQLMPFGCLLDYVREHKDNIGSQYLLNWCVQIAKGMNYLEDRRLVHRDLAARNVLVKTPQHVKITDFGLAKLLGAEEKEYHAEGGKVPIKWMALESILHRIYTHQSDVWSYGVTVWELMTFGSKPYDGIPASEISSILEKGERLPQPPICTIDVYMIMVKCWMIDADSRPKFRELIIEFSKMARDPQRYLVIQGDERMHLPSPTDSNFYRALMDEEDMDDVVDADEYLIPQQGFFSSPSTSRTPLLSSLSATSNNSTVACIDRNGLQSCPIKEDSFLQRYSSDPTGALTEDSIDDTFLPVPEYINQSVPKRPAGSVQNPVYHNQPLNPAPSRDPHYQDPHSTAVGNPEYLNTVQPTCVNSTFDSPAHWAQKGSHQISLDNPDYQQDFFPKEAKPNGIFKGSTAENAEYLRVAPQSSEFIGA
Chain of Epidermal growth factor receptor (Homo sapiens), P00533 [L858R,T790M] (P00533 whole entry T790M/L858R, looked up): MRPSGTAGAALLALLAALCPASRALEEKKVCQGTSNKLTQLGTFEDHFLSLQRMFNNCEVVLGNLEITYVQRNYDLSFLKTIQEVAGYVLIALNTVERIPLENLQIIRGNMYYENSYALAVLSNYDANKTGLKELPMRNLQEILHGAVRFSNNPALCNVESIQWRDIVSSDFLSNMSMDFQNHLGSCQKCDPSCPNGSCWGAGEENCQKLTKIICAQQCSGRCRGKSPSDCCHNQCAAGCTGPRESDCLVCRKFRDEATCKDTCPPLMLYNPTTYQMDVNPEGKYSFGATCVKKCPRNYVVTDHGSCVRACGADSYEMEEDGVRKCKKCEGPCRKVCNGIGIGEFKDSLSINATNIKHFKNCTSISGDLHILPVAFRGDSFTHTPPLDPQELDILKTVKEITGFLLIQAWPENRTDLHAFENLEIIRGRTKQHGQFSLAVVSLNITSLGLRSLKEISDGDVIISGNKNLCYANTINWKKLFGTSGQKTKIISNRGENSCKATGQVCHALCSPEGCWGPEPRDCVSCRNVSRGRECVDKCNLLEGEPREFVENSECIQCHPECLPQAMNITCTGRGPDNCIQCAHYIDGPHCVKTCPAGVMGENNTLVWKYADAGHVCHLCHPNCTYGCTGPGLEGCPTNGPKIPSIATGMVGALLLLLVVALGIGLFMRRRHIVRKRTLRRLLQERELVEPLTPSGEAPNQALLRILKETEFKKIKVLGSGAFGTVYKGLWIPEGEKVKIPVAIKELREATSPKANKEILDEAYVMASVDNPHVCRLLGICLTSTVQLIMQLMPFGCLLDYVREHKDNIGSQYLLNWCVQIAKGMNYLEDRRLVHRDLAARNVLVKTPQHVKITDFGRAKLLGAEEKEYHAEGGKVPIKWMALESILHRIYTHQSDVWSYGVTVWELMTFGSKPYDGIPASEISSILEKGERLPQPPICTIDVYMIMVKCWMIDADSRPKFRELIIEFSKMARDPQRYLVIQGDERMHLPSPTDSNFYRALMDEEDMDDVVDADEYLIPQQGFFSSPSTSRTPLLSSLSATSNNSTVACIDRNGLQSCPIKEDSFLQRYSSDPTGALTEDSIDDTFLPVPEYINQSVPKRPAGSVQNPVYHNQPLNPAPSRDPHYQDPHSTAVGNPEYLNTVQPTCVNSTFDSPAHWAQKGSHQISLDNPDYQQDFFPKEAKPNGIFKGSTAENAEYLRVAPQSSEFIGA
Chain of Ephrin type-A receptor 2 (Homo sapiens) (P29317 whole entry): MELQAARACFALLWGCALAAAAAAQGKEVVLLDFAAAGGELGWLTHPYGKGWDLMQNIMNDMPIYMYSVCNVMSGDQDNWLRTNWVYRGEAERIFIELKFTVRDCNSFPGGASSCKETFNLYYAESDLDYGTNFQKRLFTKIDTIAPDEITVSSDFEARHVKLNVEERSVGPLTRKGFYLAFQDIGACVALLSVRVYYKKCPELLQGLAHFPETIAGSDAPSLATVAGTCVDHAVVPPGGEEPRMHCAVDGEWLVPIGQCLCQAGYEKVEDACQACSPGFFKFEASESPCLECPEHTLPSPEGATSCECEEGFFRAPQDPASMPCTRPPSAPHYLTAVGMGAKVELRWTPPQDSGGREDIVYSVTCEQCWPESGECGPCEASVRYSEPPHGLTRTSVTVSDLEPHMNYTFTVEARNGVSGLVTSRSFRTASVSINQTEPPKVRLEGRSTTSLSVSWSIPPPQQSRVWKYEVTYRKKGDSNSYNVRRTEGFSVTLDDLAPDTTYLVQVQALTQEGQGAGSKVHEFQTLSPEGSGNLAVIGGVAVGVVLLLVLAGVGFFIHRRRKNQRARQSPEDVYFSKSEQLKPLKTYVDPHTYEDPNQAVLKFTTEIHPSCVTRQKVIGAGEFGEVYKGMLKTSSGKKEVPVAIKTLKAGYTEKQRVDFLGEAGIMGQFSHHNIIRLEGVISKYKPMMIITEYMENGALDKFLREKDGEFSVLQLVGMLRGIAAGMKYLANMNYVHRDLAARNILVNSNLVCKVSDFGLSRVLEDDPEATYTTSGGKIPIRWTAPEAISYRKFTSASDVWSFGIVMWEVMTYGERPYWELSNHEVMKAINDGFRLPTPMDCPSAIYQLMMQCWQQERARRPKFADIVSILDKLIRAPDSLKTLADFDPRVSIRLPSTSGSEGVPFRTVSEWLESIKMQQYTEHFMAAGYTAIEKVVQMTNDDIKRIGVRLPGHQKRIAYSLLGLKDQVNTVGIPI
Chain of Tyrosine-protein kinase CSK (Homo sapiens) (P41240 2-450 limits assumed): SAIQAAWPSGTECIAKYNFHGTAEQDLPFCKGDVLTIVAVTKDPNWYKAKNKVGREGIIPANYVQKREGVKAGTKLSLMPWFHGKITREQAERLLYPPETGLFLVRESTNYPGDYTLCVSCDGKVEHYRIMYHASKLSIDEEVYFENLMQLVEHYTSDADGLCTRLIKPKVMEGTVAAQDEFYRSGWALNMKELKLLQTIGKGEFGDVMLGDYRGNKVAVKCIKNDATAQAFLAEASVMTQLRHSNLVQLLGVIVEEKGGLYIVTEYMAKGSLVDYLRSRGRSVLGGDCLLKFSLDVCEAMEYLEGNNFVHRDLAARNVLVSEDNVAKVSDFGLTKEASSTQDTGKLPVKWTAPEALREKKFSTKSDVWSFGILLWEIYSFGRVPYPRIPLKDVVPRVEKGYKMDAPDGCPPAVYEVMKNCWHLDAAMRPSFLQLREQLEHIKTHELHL

Row | Structure (SMILES) | inhibition [1] | inhibition [2] | inhibition [3] | inhibition [4] | inhibition [5] | inhibition [6] | inhibition [7] | inhibition [8] | inhibition [9] | inhibition [10] | inhibition [11] | inhibition [12] | inhibition [13] | inhibition [14] | inhibition [15] | inhibition [16] | inhibition [17] | inhibition [18] | inhibition [19] | inhibition [20]
1 | NC(=O)c1cccc(Nc2nccc(Nc3cccc4[nH]ncc34)n2)c1 | 26.5% | 19.9% | 77.6% | 2.96% | 24.1% | 13.4% | 70.1% | 3.36% | 27.8% | -1.89% | -2.41% | -5.66% | 8.31% | 7.85% | 53.6% | 40.2% | 72.9% | 31% | 81.1% | 30.4%
2 | O=C1NC(=O)C(N2CCc3ccccc32)=C1c1ccc(Cl)cc1 | 0.75% | 3.2% | 8.8% | -0.66% | 3.22% | -1.38% | 5.23% | 4.7% | 2.74% | 2.82% | -0.47% | 1.35% | 2.67% | 1.33% | 1.75% | 3.76% | 3.61% | 8.28% | 3.43% | 5.72%
3 | COc1cccc(-n2ncc3c(N/N=C/c4cccc(F)c4)ncnc32)c1 | 4.81% | 1.22% | 2.49% | 0.53% | 8.49% | 6.62% | 37.9% | 2.52% | 7.42% | -0.78% | 0.45% | -0.32% | 2.54% | -6.37% | -5.64% | -1.03% | -0.95% | 4.81% | 2.57% | 3.17%
4 | CCCN1CCC(Oc2cc(Nc3nc(Nc4cccc(F)c4C(N)=O)c4cc[nH]c4n3)c(OC)cc2Cl)CC1 | 0.71% | 5.18% | 9.57% | 1.11% | 2.64% | 1.86% | 1.31% | 1.13% | 0.75% | -0.41% | -0.49% | -2.63% | 2.79% | -1.48% | 0.75% | -0.71% | 2.51% | 3.96% | 9.42% | 5.31%
5 | O=C1NC(=O)C(c2cccc(Cl)c2)=C1Nc1ccc(O)c(Cl)c1 | -5.59% | -1.25% | -1.13% | -0.21% | 1.12% | -2.01% | -0.47% | -0.43% | -0.33% | -0.72% | -0.85% | 0.92% | 0.61% | 0.74% | 1.32% | 0.53% | -2.04% | 1.17% | -8.81% | -3.19%
6 | COc1ccccc1Nc1ncc(-c2ccccc2)o1 | 3.11% | 0.86% | 0.42% | 1.13% | 5.3% | 0.79% | 0.46% | 1.31% | 1.75% | 2.11% | 2.18% | 1.54% | 1.28% | 2.74% | 1.76% | 2.8% | 4.86% | 7.21% | 12.8% | 7.35%
7 | CCN1CCC(CC(=O)Nc2n[nH]c3nc(-c4cccs4)c(Br)cc23)CC1 | -4.84% | -0.58% | 0.03% | 1.1% | 3.65% | 0.06% | 3.28% | -0.27% | 1.14% | -1.65% | -1.12% | 0.09% | -0.41% | -3.7% | -1.54% | -7.71% | -2.29% | -7.32% | -3.58% | -2.13%
8 | COC(=O)Nc1nc2cc(Oc3cccc(NC(=O)Nc4cc(C(F)(F)F)ccc4F)c3)ccc2[nH]1 | 2.36% | 13.2% | 68.6% | 0.87% | 1.45% | -1.54% | 1.41% | -1.86% | -4.32% | -1.19% | -1.93% | -3.25% | 3.44% | -2.35% | 3.83% | 0.48% | 2.56% | 1.63% | 14.2% | -0.54%
9 | CCn1c(-c2nonc2N)nc2cnc(Oc3cccc(NC(=O)c4ccc(OCCN5CCOCC5)cc4)c3)cc21 | 2.94% | 1.27% | -0.68% | 1.37% | 3% | 1.72% | 2.23% | 2.62% | 2.57% | 0.97% | 2.18% | -0.63% | 3.24% | -2.53% | -2.47% | 3.26% | 4.85% | 7.53% | 7.73% | 5.7%
10 | Fc1cccc(COc2ccc(Nc3ncnc4cc(-c5ccc[nH]5)sc34)cc2Cl)c1 | 1.12% | 0.15% | -1% | 66.2% | 77.3% | 32.5% | 82.9% | 37.8% | 71.8% | 0.21% | 2.62% | -2.38% | 0.3% | -6.71% | -6.16% | -1.97% | -0.94% | 5.45% | 6.22% | 1.52%
11 | COc1cc2c(cc1Nc1nc(N3CCc4ccccc43)c3cc[nH]c3n1)N(C(=O)CN(C)C)CC2 | 0.41% | 0.28% | 0.74% | -0.08% | 1.28% | 1.45% | 2.18% | 1.47% | -0.39% | 1.57% | 2.36% | 3.77% | 9.23% | 2.22% | 2.11% | 2.13% | 0.93% | 3.39% | 6.36% | 2.81%
12 | NCc1ccc(-c2nc(-c3ccc(Cl)c(O)c3)c(-c3ccncc3)[nH]2)cc1 | 7.83% | 0.6% | 9.1% | 4.77% | 21.8% | 1.78% | 31.9% | 1.15% | 13.5% | -0.03% | 0.46% | 0.24% | 5.04% | 2.14% | 8.19% | 3.13% | 2.67% | 4.74% | 21.9% | -0.39%
